High-throughput results as filed in PubChem BioAssay.
C diff growth = C. difficile growth inhibitors, primary screen, HTS | Clostridium difficile clinical isolate growth, OD600, 24 h; stronger effect = lower value | growth activity, negative = inhibition, % at 16 µg/mL (by protocol) | hit rate 0.25% among 86,000;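 active = mean growth activity at or below -80% and every replicate also at or below -80%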;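 note: 0% = DMSO wells and -100% = levofloxacin 16 µg/mL wells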
Pf Dd2 inh = P. falciparum Dd2 growth inhibitors, primary screen, SYBR Green fluorescence, single dose replicates; 72 h; stronger effect = lower value; activity change, % at 10 µM; hit rate 2.3% among 94,000; AID 1159554, 2015; in the data active = activity change below about -80%
* marks the source's active call; other numbers are inactive results; . = no result given. Rows were chosen to be rich in hits. Some 2.4% of all compounds tested hit in one or more screens of this group.

SMILES | C diff growth | Pf Dd2 inh
COc1ccc(NC(=O)N[C@@H]2CC[C@@H](CCn3cc(-c4ccccc4)nn3)O[C@H]2CO)cc1 | 1.5 | -3.5
C[C@H](CO)N1C[C@H](C)[C@H](CN(C)Cc2ccc(-c3ccccc3)cc2)Oc2ccc(NC(=O)Nc3ccc4c(c3)OCO4)cc2CC1=O | 20.5 | -4.9
CO[C@H]1CN(C)C(=O)c2ccc(NC(=O)c3ccc(-c4ccccc4)cc3)cc2OC[C@H](C)NC[C@@H]1C | -9.3 | -44.4
CCCNC(=O)N1[C@H](CN(C)C(C)=O)[C@H](c2ccc(C3=CCCC3)cc2)[C@@H]1CO | -4.7 | 6.2
COc1ccc(NC(=O)N(C)C[C@H]2OCCCC[C@H](C)Oc3ccc(NC(=O)Nc4cccc5ccccc45)cc3C(=O)N([C@H](C)CO)C[C@H]2C)cc1 | 2.7 | -85.5*
CNC[C@H]1Oc2ncc(-c3cccc(C(=O)N(C)C)c3)cc2C(=O)N([C@H](C)CO)C[C@@H]1C | -2.6 | 23.1
C[C@@H]1CN([C@@H](C)CO)C(=O)c2c(c3ccccc3n2C)-c2ccccc2CO[C@H]1CN(C)S(=O)(=O)c1ccc(F)cc1 | . | -53.8
CN(C)C(=O)c1cccc(-c2ccc(C3[C@@H]4CN(Cc5ccc6c(c5)OCO6)C[C@H]3N4)cc2)c1 (some centres not stated) | 9.6 | -70.3
CN(C)CC(=O)N[C@@H]1CC[C@@H](CCNC(=O)Nc2ccc(C(F)(F)F)cc2)O[C@H]1CO | -89.1* | -7.4
C[C@@H]1CCCCO[C@H](CN(C)C(=O)Nc2cccc3ccccc23)[C@H](C)CN([C@@H](C)CO)C(=O)c2cc(NC(=O)Nc3ccccc3)ccc2O1 | 3.5 | -50.1
O=C(C[C@@H]1CC[C@H]2[C@@H](COC[C@H](O)CN2C(=O)Nc2ccc(Cl)c(Cl)c2)O1)NCc1ccncc1 | -8.8 | -5.9
C[C@@H]1CCCCO[C@H](CN(C)C(=O)Nc2ccc(C(F)(F)F)cc2)[C@@H](C)CN([C@@H](C)CO)C(=O)c2cc(NS(=O)(=O)c3ccccc3)ccc2O1 | 0.8 | -84.4*
COc1ccc(CN2C[C@H](C)[C@H](OC)CN(C)C(=O)c3cc(NC(=O)c4nc5ccccc5s4)ccc3OC[C@@H]2C)cc1 | . | -83.4*
C[C@H]1CN([C@@H](C)CO)C(=O)c2c(c3ccccc3n2C)-c2ccccc2CO[C@H]1CN(C)Cc1ccc(F)cc1 | 30.2 | -48.7
C[C@@H]1CN([C@H](C)CO)C(=O)c2cc(NS(C)(=O)=O)ccc2O[C@H]1CN(C)Cc1ccc(C(=O)Nc2ccccc2N)cc1 | -0.3 | 6.4
CN1C(=O)c2cc(NC(=O)c3cccc(F)c3)ccc2OC[C@H]2O[C@@H](CC(=O)NCC3CC3)CC[C@H]21 | 1.4 | 22.9
C[C@@H]1CN([C@H](C)CO)C(=O)c2ccccc2-c2ccccc2CO[C@@H]1CN(C)Cc1ccc(C(F)(F)F)cc1 | -4.1 | -87.0*
C[C@@H]1CN([C@H](C)CO)C(=O)c2cc(NC(=O)NC3CCCCC3)ccc2O[C@@H](C)CCCCO[C@@H]1CN(C)C(=O)Nc1ccccc1 | . | -81.1*
O=C(c1ccc(F)cc1)N1CC(=O)N2[C@H](CO)[C@@H](c3ccc(C#Cc4ccc(F)cc4)cc3)[C@H]2C1 | -1.0 | -29.1
Cc1noc(C)c1NC(=O)Nc1ccc2c(c1)C(=O)N([C@@H](C)CO)C[C@H](C)[C@H](CN(C)C(=O)Nc1ccc(F)cc1)O2 | -1.9 | 28.6
COc1cccc(CNC(=O)[C@H]2[C@H](CO)[C@H]3Cn4c(ccc(-c5ccncc5)c4=O)[C@H]3N2C)c1 | 3.9 | .
C[C@H](CO)N1C[C@H](C)[C@H](CN(C)Cc2ccccc2)Oc2ccc(NC(=O)CCCCCC(=O)Nc3ccccc3N)cc2CC1=O | -5.0 | -50.1
O=C(C[C@@H]1C[C@H]2c3cc(NC(=O)CC4CC4)ccc3O[C@H]2[C@H](CO)O1)NCc1cccnc1 | -4.5 | 13.1
O=C(C1CCCC1)N1C[C@@H]2N[C@H](C1)C2c1ccc(-c2ccncc2)cc1 (some centres not stated) | -1.8 | -1.4
C[C@@H]1CCCCO[C@H](CN(C)C(=O)c2ccncc2)[C@@H](C)CN([C@H](C)CO)C(=O)c2cc(NC(=O)NC3CCCCC3)ccc2O1 | 0.7 | 14.0
SMILES | C diff growth | Pf Dd2 inh
COc1ccc2c3c(n(C)c2c1)[C@H](CO)N(C(=O)C1CCCC1)CC31CN(C(=O)CC2CC2)C1 | 2.7 | -85.1*
C[C@H](CO)N1C[C@H](C)[C@H](CN(C)C(=O)c2ccncc2)OCCCC[C@H](C)Oc2ccc(NC(=O)c3ccccc3)cc2C1=O | -8.1 | 22.3
O=C(C1CCC1)N1C[C@@H]2[C@H](c3ccccc31)[C@@H](CO)N2C(=O)Cc1ccccn1 | -9.6 | 5.0
C[C@H]1CN([C@@H](C)CO)S(=O)(=O)c2ccc(C#Cc3cccnc3)cc2O[C@@H]1CN(C)C | -3.8 | -28.9
N#Cc1cccc(-c2ccc(C3[C@@H]4CN(C(=O)Nc5ccccc5)C[C@H]3N4)cc2)c1 (some centres not stated) | 38.5 | -30.7
C[C@@H]1CN([C@H](C)CO)C(=O)c2cccc(NS(=O)(=O)c3ccccc3)c2O[C@H]1CN(C)Cc1ccc(Oc2ccccc2)cc1 | 14.7 | -86.0*
C[C@H]1CN([C@@H](C)CO)C(=O)c2c(c3ccccc3n2C)-c2ccccc2CO[C@@H]1CN(C)Cc1ccc(Oc2ccccc2)cc1 | 32.4 | -87.5*
O=C(c1cccnc1)N1CC2(C1)[C@@H](c1ccccc1)[C@@H](CO)N2C(=O)c1cccnc1 | -0.9 | -11.2
COc1ccccc1NC(=O)N[C@H]1CC[C@@H](CC(=O)N[C@H](C)c2ccccc2)O[C@H]1CO | . | 3.9
C[C@H]1CN([C@@H](C)CO)C(=O)c2cccc(NC(=O)c3ccncc3)c2O[C@@H]1CN(C)Cc1ccc(C(=O)Nc2ccccc2N)cc1 | 1.1 | -70.1
C[C@H]1CN([C@@H](C)CO)C(=O)Cc2cc(NC(=O)Nc3ccc(F)cc3)ccc2O[C@@H]1CN(C)Cc1ccc(C(=O)Nc2ccccc2N)cc1 | 2.4 | -85.6*
CCCN(C)C[C@@H]1OCCCC[C@H](C)Oc2ccc(NC(=O)c3ccccc3)cc2C(=O)N([C@@H](C)CO)C[C@@H]1C | 0.3 | -41.0
CO[C@H]1CN(C)C(=O)c2cc(NC(=O)NC(C)C)ccc2OC[C@@H](C)N(CC2CC2)C[C@H]1C | 0.2 | -0.7
O=C(N[C@H]1CC[C@H](CCNC(=O)C2CC2)O[C@H]1CO)c1ccccn1 | 1.6 | .
C[C@H]1CCCCO[C@H](CN(C)C(=O)Nc2ccc(C(F)(F)F)cc2)[C@@H](C)CN([C@@H](C)CO)C(=O)c2cc(NC(=O)Nc3cccc4ccccc34)ccc2O1 | -18.9 | -82.8*
C[C@@H]1CCCCO[C@H](CN(C)C(=O)Cc2ccccc2)[C@H](C)CN([C@@H](C)CO)C(=O)c2cc(NC(=O)Nc3cccc4ccccc34)ccc2O1 | 4.8 | -57.0
O=C(C[C@@H]1CC[C@@H](NC(=O)C2CC2)[C@H](CO)O1)NCc1ccccc1Cl | 2.1 | 7.7
CCCNC(=O)N1C[C@@H](C)[C@@H](OC)CN(C)C(=O)c2ccc(NC(=O)C3CCC3)cc2OC[C@H]1C | . | 6.0
O=C(NC[C@@H]1N[C@@H](CO)[C@H]1c1ccc(C2=CCCCC2)cc1)c1ccccc1 | 17.3 | 15.0
